The values below come from PubChem BioAssay AID430 (Sanford-Burnham Center for Chemical Genomics, 2006).

The structures appear in SMILES notation. Hit rate of the full screen: of about 63,000 compounds, about 1,100 (1.7%) were called active. This excerpt belongs to a sample that is enriched for actives. Measured potencies and affinities stand elsewhere. A number with no mark means an inactive call. Cut-off read from the data, not from the text of the source: active = cytotoxicity above about 50%; inactive = the rest.

The assay in a line: HPDE-C7 pancreatic duct cell viability loss – fluorescence, HTS (AID 430).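 Note: cells exposed to compound for 48 hours before viability readout; 0% = vehicle and 100% = reference cytotoxic drug.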 The conditions noted are these: HPDE-C7 pancreatic duct cells viability, at 10 µM, hits give high values.
As to `O=C(CCN1c2ccccc2Sc2ccccc21)OCc1nnc(-c2ccccc2)o1`, the cytotoxicity was 5.5%.

For the compound `O=C(Nc1ccc(Cl)cc1)Nc1ccccc1C(=O)NCc1ccco1`, the cytotoxicity was 8.1%.

Consider `CCOc1cccc(C(=O)Nc2ccc(N(CC)CC)cc2)c1`, for which the cytotoxicity is 79.8% (active).

`COCCn1c(N)c(C(=O)NCC2CCCO2)c2nc3ccccc3nc21` (configuration not stated): the cytotoxicity is 11.4%.

Regarding `Cc1ccc(NC(=O)Cn2c(=O)n(Cc3ccco3)c(=N)c3c4c(sc32)COC(C)(C)C4)cc1`, the cytotoxicity is 24.6%.

Turning to `CCc1nc(SCC(=O)N2CCN(C(=O)c3ccco3)CC2)c2c3c(sc2n1)CCCC3`, the cytotoxicity is 3%.

For the compound `O=S(=O)(c1ccccc1Cl)N1CCCC(c2nc(-c3cccnc3)no2)C1` (configuration not stated), the cytotoxicity is 2%.

As for `CCn1c(SCC(=O)N2CCN(c3ccccc3F)CC2)nnc1-c1ccoc1C`, the cytotoxicity is -0.9%.

Turning to `COc1ccc(NS(=O)(=O)c2ccc(C)c(C(=O)O)c2)cc1`, the cytotoxicity was 5%.

Regarding `COc1ccc(CCN2CC(C(=O)O)CC2=O)cc1` (configuration not stated), the cytotoxicity is 1.2%.

In the case of `CCc1nc2c(n1O)CCc1nonc1-2`, the cytotoxicity was 3.5%.

Take `O=C(c1ccco1)N1CCN(c2c(-c3ccccc3)c3cc(Cl)ccc3[nH]c2=O)CC1`: the cytotoxicity is 83.6% (active).

Regarding `COC(=O)c1c(NC(C)=O)sc2c1CCCC2`, the cytotoxicity is -2%.

Consider `Cc1nc(NCc2ccco2)c(C#N)c2c1COC(C)(C)C2`, for which the cytotoxicity was -17.6%.

Take `CC(C)CCn1nc(C(=O)OC(C)C(=O)NC(N)=O)c2ccccc2c1=O` (configuration not stated): the cytotoxicity is -13.9%.

As to `CN(CC(=O)NC1CCCc2ccccc21)S(=O)(=O)c1ccc2c(c1)c(=O)n(C)c(=O)n2C` (configuration not stated), the cytotoxicity was -10.5%.

`Cc1ccc(C(=O)C2=C(O)C(=O)N(CCCN3CCOCC3)C23C(=O)N(C)c2ccccc23)o1` (configuration not stated): the cytotoxicity is -20.1%.

Turning to `O=C(Nc1cccc(NC(=O)N2CCN(c3ccccc3)CC2)c1)N1CCN(c2ccccc2)CC1`, the cytotoxicity is 56.3% (active).

As to `CCCCn1c(NC(=O)c2ccccc2)c(C#N)c2nc3ccccc3nc21`, the cytotoxicity is 101% (active).

As to `CC(=O)Nc1cccc(-c2nc3ccc(NC(C)=O)cc3[nH]2)c1`, the cytotoxicity is 9.5%.

As to `CCCn1c(SCC(=O)Nc2ccc3c(c2)OCO3)nc2c1c(=O)n(C)c(=O)n2C`, the cytotoxicity is -4.6%.

`COc1ccc(OC)c(NS(=O)(=O)c2ccc(SC)cc2)c1`: the cytotoxicity was 36.3%.

For the compound `CC(=O)Nc1ccc(-n2c(C)nc(=O)c(-c3ccccc3)c2C)cc1`, the cytotoxicity is 2.9%.

`CCc1ccc2[nH]c(=O)c(C(c3nnnn3CCOC)N3CCN(c4ccccc4F)CC3)cc2c1` (configuration not stated): the cytotoxicity is -22%.

As to `COc1cccc(CNC(=O)Cn2cccc2)c1`, the cytotoxicity was -4.3%.

As to `Cc1noc(C)c1COC(=O)c1ccc2c(c1)OCCO2`, the cytotoxicity was 4.3%.

On to `Cc1cccc(S(=O)(=O)C(C#N)c2nc3ccccc3nc2N2CCCC2)c1` (configuration not stated), for which the cytotoxicity was -7.1%.

Turning to `COc1ccc(C(O)P(=O)(O)CCc2ccccc2)cc1` (configuration not stated), the cytotoxicity is -28.1%.

Turning to `CCOC(=O)N1CCN(C(=O)CSc2nnc(Cn3c(=O)sc4ccccc43)n2C)CC1`, the cytotoxicity was -4.9%.

With `O=C(O)c1ccc(CN2C(=O)CSC2=S)cc1`, the cytotoxicity was 19.2%.

Regarding `CCOc1ccc(C2C=C(c3ccc(C)cc3)Nc3nnnn32)cc1` (configuration not stated), the cytotoxicity was -0.9%.

Take `Cc1ccc(Cl)cc1N1CCN(C(=O)c2cc3c(=O)n(C)c4ccccc4c3n2C)CC1`: the cytotoxicity was 59.5% (active).

Take `COc1ccc(S(=O)(=O)N2CCN(c3ncnc4c(-c5ccccc5)nsc34)CC2)cc1`: the cytotoxicity was 5.6%.

Consider `CC1(C)Nc2ccc(O)cc2-c2c1ssc2=S`, for which the cytotoxicity is 67.4% (active).

In the case of `O=C(Nc1cccc(C(F)(F)F)c1)C1CCCN(S(=O)(=O)c2cnc[nH]2)C1` (configuration not stated), the cytotoxicity was -7.5%.

For `CNS(=O)(=O)c1ccc(NC(=O)C(CCSC)NC(N)=O)cc1` (configuration not stated), the cytotoxicity was 0.9%.

For the compound `COc1ccc(S(=O)(=O)Cc2ccc(C(=O)N3CCN(c4cccc(C)c4C)CC3)o2)cc1`, the cytotoxicity is 57% (active).

Consider `O=S(=O)(c1ccc2ccccc2c1)N(CC(O)CN1CCOCC1)c1ccccc1` (configuration not stated), for which the cytotoxicity is -8%.

For `O=C(Nc1ccc(Cl)c(Cl)c1)N1CCSC1c1ccco1` (configuration not stated), the cytotoxicity was 62.5% (active).

Consider `CN1CCN(c2nc(-c3cccs3)cc(C(F)(F)F)n2)CC1`, for which the cytotoxicity is 1.7%.

As for `CCCCCC1CCC(C(=O)O)CC1` (configuration not stated), the cytotoxicity is -12.7%.

Take `Cc1ccc2nc3sc(C(=O)N4CCOCC4)c(N)c3cc2c1`: the cytotoxicity was 2.9%.

As to `N#CC1=C(N)C(C#N)(C#N)[C@H](c2ccncc2)[C@H]2CC3(CC=C12)OCCO3`, the cytotoxicity is -12.1%.

For the compound `O=C(COC(=O)CCC(=O)c1ccc2c(c1)OCCO2)NCc1ccc2c(c1)OCO2`, the cytotoxicity is -8.4%.

As for `CCOC(=O)CSc1nc(C)cc(=O)[nH]1`, the cytotoxicity was 1.4%.

On to `CCCOC(=O)CSC1=C(C#N)C(c2ccccc2OCC)C(C#N)C(=O)N1` (configuration not stated), for which the cytotoxicity is 5.1%.

Turning to `COc1ccc(-c2nnc3sc(-c4cccs4)nn23)cc1OC`, the cytotoxicity was 20.2%.

For the compound `CCC1CCCCN1C(=O)Cn1c(=O)n(CCC(=O)NCc2ccco2)c(=O)c2sccc21` (configuration not stated), the cytotoxicity is -4.6%.

Turning to `CCc1[nH]nc2c1C(c1ccc(Br)s1)C(C#N)=C(N)O2` (configuration not stated), the cytotoxicity is -2.9%.

As for `Fc1ccc(-c2ccc(-c3nn4c(-c5ccco5)nnc4s3)o2)cc1`, the cytotoxicity is 73.5% (active).

Regarding `COc1cc(NC(=O)c2cnn3c(C)cc(C)nc23)c(OC)cc1Cl`, the cytotoxicity is 12.9%.

In the case of `COc1ccc(-c2cc(C(F)(F)F)nc(SCC(=O)Nc3cc(C)on3)n2)cc1`, the cytotoxicity was -21.7%.

Regarding `CCOC(=O)C1CCCN(c2c(NCC3CCCO3)c(=O)c2=O)C1` (configuration not stated), the cytotoxicity is -11.3%.

As to `CCN(CCNC(=O)c1cccc(N2CCCC2=O)c1)c1ccccc1`, the cytotoxicity is -9.5%.

Consider `Cn1c(=O)c2c(nc(SCCN3CCOCC3)n2Cc2ccc(F)cc2)n(C)c1=O`, for which the cytotoxicity is 3.9%.

`Cn1c(N)c(C(=O)CSc2nc3ccccc3n2-c2ccccc2)c(=O)n(C)c1=O`: the cytotoxicity is 106% (active).

Turning to `O=S(=O)(c1cccc2cccnc12)N1CCc2ccccc21`, the cytotoxicity was -5.3%.

For `COc1ccc(CCN2CC(C#N)=C3c4cc(OC)c(OC)cc4CCN3C2)cc1OC`, the cytotoxicity was -1.5%.

As for `COc1ccccc1C1NC(=O)CS1` (configuration not stated), the cytotoxicity was -18.6%.

With `COC(=O)C1=C(C)NC(=O)CC1c1cccc(Cl)c1Cl` (configuration not stated), the cytotoxicity is -12.9%.

On to `NC1=NC(c2ccccc2Cl)n2c(nc3ccccc32)N1` (configuration not stated), for which the cytotoxicity was 7%.

For the compound `CC(Sc1ccc2ccccc2n1)C(=O)O` (configuration not stated), the cytotoxicity was 4.7%.

Turning to `CC(C)(C)C1CCc2nc(NC(=O)Cc3cn4ccsc4n3)sc2C1` (configuration not stated), the cytotoxicity was 57.3% (active).

In the case of `COc1ccc(NC(=O)CSc2nnc(-c3ccccn3)n2N)cc1`, the cytotoxicity is -17.7%.

On to `CCCCCC(=O)O[C@]1(C(C)=O)CC[C@H]2[C@@H]3CCC4=CC(=O)CC[C@]4(C)[C@H]3CC[C@@]21C`, for which the cytotoxicity was 116% (active).

With `Nc1ccccc1OCCOCCOCCOc1ccccc1N`, the cytotoxicity was 5.3%.

As to `CC(=O)Nc1ccc(NC(=O)c2cccc(C(=O)OC(C)C)n2)cc1`, the cytotoxicity is -2.2%.

`Cc1ccc2[nH]c3c(c2c1)CN(C(=O)CN1CCN(c2ccccc2F)CC1)CC3`: the cytotoxicity is 14.7%.

Regarding `c1coc(CNc2nc(N3CCCCC3)nc3ccccc23)c1`, the cytotoxicity was 25.2%.

For `Cc1ccc(C)c(Oc2nnnn2-c2ccccc2)c1`, the cytotoxicity was -0.9%.

Consider `O=C(Nc1ccc(N2CCOCC2)c(Cl)c1)c1cccc(F)c1`, for which the cytotoxicity is 16.4%.

Regarding `CCOC(=O)c1oc2ccc(S(=O)(=O)N3CCOCC3)cc2c1C`, the cytotoxicity is 3.6%.

Turning to `O=C(NC1CCS(=O)(=O)C1)c1ccccc1C(=O)c1ccccc1` (configuration not stated), the cytotoxicity was -4.3%.

As to `Cc1nc(SCc2ccccc2)c(C(F)(F)F)c(=O)[nH]1`, the cytotoxicity was 2.3%.

Turning to `CC(C)N1CC(C(=O)Nc2nc3ccccc3s2)CC1=O` (configuration not stated), the cytotoxicity was -0.4%.

Consider `COc1ccc(OC)c(-c2cc(C(=O)Nc3cc(C)n(Cc4ccc(Cl)cc4)n3)no2)c1`, for which the cytotoxicity is 62.5% (active).

In the case of `c1coc(C2Nc3cccc4cccc(c34)N2)c1`, the cytotoxicity was 4.2%.

On to `O=C(O)c1cc(S(=O)(=O)N2CCCCCC2)ccc1Cl`, for which the cytotoxicity was -1.3%.

For `Cc1nnc(C)n1/N=C/c1cc(Br)ccc1O`, the cytotoxicity was -12.5%.

With `CCOc1cccc(/C(O)=C2/C(=O)C(=O)N(CCOC)C2c2ccc(C)o2)c1` (configuration not stated), the cytotoxicity was -8%.

For `Cc1ccc(C(CC(=O)c2ccco2)SCCO)cc1` (configuration not stated), the cytotoxicity is 99.5% (active).

Turning to `CC1(C)Cc2c(C#N)c(SCCOc3ccccc3)nc(N3CCOCC3)c2CO1`, the cytotoxicity is 59.4% (active).

On to `Cc1ccc(Cc2c(C)nc3nc(SCC(=O)NCc4ccco4)nn3c2C)cc1`, for which the cytotoxicity is 61.8% (active).

On to `CCN(C(=O)CCS(=O)(=O)c1ccc(Br)cc1)c1ccc2c(c1)OCO2`, for which the cytotoxicity was 8.6%.

Regarding `COc1cc(-c2nnc3n2N=C(c2ccccc2)CS3)cc(OC)c1OC`, the cytotoxicity is 57.4% (active).

`COc1ccc(-c2cc3ccccc3n2CC(O)CN2CCN(CCO)CC2)cc1` (configuration not stated): the cytotoxicity was 52.6% (active).

On to `CN(CCc1ccccn1)Cc1ccc(Cl)cc1Cl`, for which the cytotoxicity was 3.3%.

For the compound `CC1(C)Cc2c(sc3c2c(=N)n(Cc2ccco2)c(=O)n3CC(=O)Nc2ccccc2)CO1`, the cytotoxicity was 5.3%.

Take `CCOC(=O)C(C)Sc1nnc(Cn2c(=O)sc3ccccc32)n1-c1ccccc1` (configuration not stated): the cytotoxicity was 18.4%.

For `Cc1nn(Cc2ccc(Cl)cc2)c(C)c1NC(=O)c1cc(-c2ccc3c(c2)OCO3)on1`, the cytotoxicity was 35.4%.

In the case of `Cc1nnc(SCC(=O)Nc2nc3c(s2)CC(C)CC3)s1` (configuration not stated), the cytotoxicity was 1%.

For `CCOC1(NC(=O)c2ccccc2)C(C)=CC(=O)C=C1C`, the cytotoxicity is -9.8%.

As for `O=C(OCc1cc(-c2ccccc2)no1)c1ccc2ccccc2n1`, the cytotoxicity was -17.4%.

For `CCOC(=O)c1sc(NC(=O)CSc2ncn(-c3ccccc3)n2)nc1C`, the cytotoxicity was 70.4% (active).

Regarding `c1ccc(Cn2nnnc2CN2CCN(Cc3ccc4c(c3)OCO4)CC2)cc1`, the cytotoxicity is -5.8%.

In the case of `COc1cccc(C2=CC(c3cccc(OC)c3OC(F)F)n3nnnc3N2)c1` (configuration not stated), the cytotoxicity was -21.2%.

Turning to `O=c1cc(CO)oc(C(Nc2ccccn2)c2ccccc2F)c1O` (configuration not stated), the cytotoxicity is -3.3%.
